TRHR enhancer – allosterically enhances the human TRH receptor | P34981 | TRHR cells, fluo-8 calcium fluorescence, EC20 TRH enhancement | enhancement, % at 2 µM | 360,000 tested, 0.66% active | AID 493056; in the data active = enhancement above about 30%; also: 0% is about no effect
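TRHR-expressing cells loaded with fluo-8 calcium dye were read kinetically (ex 480/em 530) during compound addition, then stimulated with an EC20 of TRH (10 nM final). Enhancement of the Gq-mediated intracellular calcium response was scored.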
TRHR ag – activates the human TRH receptor | P34981 | TRHR cells, calcium flux fluo-8, FDSS agonist mode | activation, % at 2 µM | 360,000 tested, 0.18% active; also: 0% is about no effect
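TRHR-expressing cells, plated overnight in medium with 10% serum, were loaded with fluo-8 calcium dye at room temperature. After a 10 s baseline, library compound was pin-added and calcium release was recorded kinetically (ex 480/em 530) as agonist response.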
D1 PAM – potentiators of human D1 dopamine receptor; P21728; HEK293 TREx D1 cells, calcium flux, dopamine EC20 potentiation; potentiation, % at 10 µM; 360,000 tested, 0.036% active; AID 504651; in the data active = potentiation above about 30%; also: 0% is about no effect
Target sequence (P21728 whole entry, looked up): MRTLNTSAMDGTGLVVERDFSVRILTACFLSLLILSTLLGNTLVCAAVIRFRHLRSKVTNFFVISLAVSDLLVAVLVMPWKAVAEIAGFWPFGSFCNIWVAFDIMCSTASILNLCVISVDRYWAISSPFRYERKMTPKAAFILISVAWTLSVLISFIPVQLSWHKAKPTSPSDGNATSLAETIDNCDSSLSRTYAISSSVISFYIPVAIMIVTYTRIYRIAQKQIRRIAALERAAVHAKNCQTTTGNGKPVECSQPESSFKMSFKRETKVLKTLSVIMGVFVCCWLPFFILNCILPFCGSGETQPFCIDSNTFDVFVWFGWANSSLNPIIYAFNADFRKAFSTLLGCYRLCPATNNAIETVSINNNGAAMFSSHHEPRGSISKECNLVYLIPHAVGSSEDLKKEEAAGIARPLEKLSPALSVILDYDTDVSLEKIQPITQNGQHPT
D1 antag – human D1 dopamine receptor antagonism; HEK293 TREx D1 cells, calcium flux, dopamine EC80; active compounds read low; activity change, negative = inhibition, % at 10 µM; 360,000 tested, 3.2% active; AID 504652; in the data active = activity change below about -30%; also: % is scaled to controls: 0 for no effect and ±100 for the full control effect
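Antagonism measured as reduced calcium response to an EC80 dopamine addition following 180 s compound pre-read; cells were inducible HEK293 Trex D1 plated overnight at 30 C, read kinetically at 1 cycle/sec.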
D1 agonist – activates the human D1 dopamine receptor; HEK293 T-REx D1 cells, calcium flux, agonist mode; activation, % at 2 µM; 360,000 tested, 1% active; also: 0% is about no effect
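Agonism was scored from calcium flux recorded over 180 s (1 read/s) after pintool compound addition, following a 10-cycle baseline. Cells were inducible force-coupled HEK293 TREx D1, plated overnight at 30 C and loaded with no-wash calcium dye.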
* marks the source's active call; other numbers are inactive results; . = no result given; ! = repeats disagree. A selection: hits, their analogues and other compounds. The true share with any hit is near 4.6%. Rule as the data show it, unless noted: active = activation above about 30%; inactive = the rest.

SMILES	TRHR enhancer	TRHR ag	D1 PAM	D1 antag	D1 agonist
Cc1ccc(-n2nc(C)c3c(C(=O)O)cc(C)nc32)cc1	4	0	-5	-50*	0
O=C(Nc1nccs1)C1CC=CCC1 (configuration not stated)	-7	1	5	-19	4
O=C(Nc1ccc(Cl)cc1)N1CCN(c2ccccc2)CC1	12	0	-8	-13	2
C/C=C/c1ccc(OC)c(OC(C)=O)c1	-5	0	-6	-76*	1
Cc1ccc(S(=O)(=O)N2CCOCC2)cc1NC(=O)c1cc2c(s1)CCC2	-3	-1	-1	-3	0
CCOc1ccc(OCCC(=O)OCC(=O)N2CCN(S(=O)(=O)c3ccc(Cl)cc3)CC2)cc1	7	2	-6	-32*	8
C=CCn1c(CNC(=O)c2cccs2)nnc1SCc1ccc(Cl)cc1Cl	10	-1	-2	3	60*
O=C1Nc2ccccc2/C1=C/c1ccc([N+](=O)[O-])cc1	-2	0	-1	-8	-1
O=C(CNC(=O)c1ccccc1O)N/N=C/c1cc(Br)ccc1OC(=O)/C=C/c1ccco1	15	1	-8	-33*	7
O=C(Cc1csc(Nc2nc(=S)[nH]c3ccccc23)n1)NCc1ccc(Cl)cc1	-7	2	-12	-97*	3
O=C(CCCn1c(=O)c2ccccc2n(Cc2cccc(F)c2)c1=O)NCc1ccccc1Cl	-10	1	-1	-2	7
Cc1cc(C)c(NC(=O)C2CCCN2CCO)c(C)c1 (configuration not stated)	-2	2	-2	13	1
O=C(O)Cn1c2ccccc2c2n[nH]c(=S)nc21	-2	0	-6	-33*	0
Cc1cccc(CCNC(=O)CCc2c(C)nc3c(c(C)nn3-c3ccccc3)c2C)c1	7	1	-1	0	8
COCCNC(=O)CCCn1c(SCC(=O)c2ccc(Br)cc2)nc2c(sc3ccccc32)c1=O	1	0	-2	-22	0
N#Cc1nc(NCC(F)F)c2ncn(-c3cc(F)cc(F)c3)c2n1	2	1	2	-18	1
O=C(Nc1ccc(Cl)cc1Cl)C1CCC(=O)N1Cc1ccccc1Cl (configuration not stated)	1	0	-1	9	37*
Cc1ccc(NC(=O)CN2C(=O)CSc3ccc(S(=O)(=O)N(C)C)cc32)c(C)c1	-1	-1	-1	-9	3
O=C(O)c1ccc2nc(-c3cc4cc(Cl)ccc4oc3=O)[nH]c2c1	3	1	0	10	2
C=CCc1ccccc1OCc1nc2ccc(C)cc2[nH]1	7	-1	-2	-37*	21
CC1CCc2[nH]nc(C(=O)O)c2C1 (configuration not stated)	3	0	-9	-47*	1
N#C/C(=C\c1ccc[nH]1)C(=O)Nc1ccccc1Cl	11	2	-4	0	5
CCOC(=O)Cc1csc(NC(=O)CN(C)S(=O)(=O)c2cccc3cccnc23)n1	-1	0	.	-46*	5
CCOC(=O)Cn1c(=O)n(-c2ccccc2OC)c2nc(-c3ccc(C(C)C)cc3)nc(C(N)=O)c21	0	1	0	-9	9
Cn1c(-c2c(N)n(CCc3ccccc3)c3nc4ccccc4nc23)nc2ccccc21	2	20	-5	11	77*
SMILES	TRHR enhancer	TRHR ag	D1 PAM	D1 antag	D1 agonist
CCNc1nc(SCC(N)=O)nc2sc3c(c12)CCN(C)C3	-2	-1	-4	-5	33*
Cc1ccc(C(=O)Nc2cc(Cl)ccc2-n2cncn2)o1	36*	0	-7	8	3
COc1cc(C2C(=O)N(C3CCCCC3)CC(=O)N2C2CCCC2)ccc1OC(C)C (configuration not stated)	5	0	1	6	-4
COc1cccc(CN2C(=O)c3ccccc3Sc3ccc(C(=O)NCCc4ccc(Cl)cc4)cc32)c1	18	2	0	4	8
Cc1cc(C)c(NC(=O)CCC(=O)N2Cc3ccccc3Oc3ncccc32)c(C)c1	10	-1	2	4	0
Cc1cc(C)c2c(n1)nn1c(C)c(CCC(=O)NCc3ccc(Cl)cc3)c(C)nc21	4	-1	-2	-5	0
CCCCCCCC[n+]1cccc(C(=O)N(CC)CC)c1	2	-1	2	10	1
Oc1ccc(Br)cc1-c1nc2cnccn2c1NC1CCCC1	-4	-1	-5	-27	1
